ALOX15 inhib: 15-hLO (ALOX15) enzyme inhibition; P16050; purified 15hLO-1, xylenol orange hydroperoxide absorbance; Potency, µM (series often up to 57.1 µM), for inactives: top-dose activity change, negative = inhibition, actives largely listed as inhibitors; 1.4% of 74,000 active; AID 887; further: potency means the concentration at half of the fitted maximal effect; on the % scale 0 is the no-effect control and ±100 the full control effect; nearly all actives have a fitted effect of over 55% in size
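Compounds were preincubated 15 min at room temperature with 40 nM purified human enzyme (25 mM Hepes pH 7.5, 0.01% Triton X-100); 50 uM arachidonic acid reacted 6 min. Fe-xylenol orange detection, 30 min, absorbance ratio 573/405 nm.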
DNA Pol III inh: DNA polymerase III holoenzyme inhibition; 0.25% of 71,000 active; reconstituted DNA polymerase III holoenzyme replication, biochemical; Potency, µM (highest dose often 57.1 µM), without a hit: at the highest dose activity change, negative = inhibition; further: potency means the concentration at half of the fitted maximal effect; on the % scale 0 is the no-effect control and ±100 the full control effect
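Reconstituted *E. coli* holoenzyme (0.35 nM Pol III, 1 nM beta, 154 nM SSB, 2 nM primase) was preincubated with compound for 15 min at RT. Synthesis on 1.4 nM ssM13Gori ran 35 min, then was stopped with PicoGreen/EDTA and read as dsDNA fluorescence.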
Tau fil binding: binds recombinant human tau filaments | recombinant tau filaments, thioflavin S fluorescence, 15 h; filaments grown with octadecylsulfate alongside compound | Potency, µM (series often up to 57.1 µM), for inactives: top-dose activity change, negative = inhibition | 2% of 71,000 active;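 further: potency means the concentration at half of the fitted maximal effect; on the % scale 0 is the no-effect control and ±100 the full control effect; actives lower thioflavin S fluorescence by blocking filaments or displacing dye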
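Assay mix: 1 uM His-tagged tau, 30 uM sodium octadecylsulfate, thioflavine S dye in HEPES/NaCl/DTT buffer. Compound is added prior to the inducer. Fluorescence after 15 h at 37 C.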
HBB splicing: hemoglobin beta splicing modulation | HBB splicing reporter cell assay, activation; EGFP reporter with mutant IVS2-654 intron; response scale: normalised to 500 nM splice-correcting PNA | Potency, µM (series often up to 46.1 µM), inactives show top-dose activation, most hits filed as activators | 0.06% of 65,000 active; further: potency means the concentration at half of the fitted maximal effect; 0% is about no effect
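Compounds were applied for 2 days to HeLa EGFP-654 cells, 500/well in Optimem with 2% FCS. The reporter's EGFP is disrupted by mis-splicing of beta-globin intron IVS2-654. Readout: summed well GFP fluorescence from 488 nm laser scanning; reference was 500 nM antisense […] 654 PNA.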
UbGFP stabilizer: inhibits proteasome, raising ubiquitin-GFP reporter fluorescence | Potency, µM (highest dose often 45.9 µM), without a hit: top-dose activation (GFP accumulation), actives largely listed as activators | Ubiquitin-GFP reporter cells, proteasome inhibition, GFP fluorescence; response scale: untreated = 0%, 10 µM MG-132 = 100% | 67,000 tested, under 10 active; active means well fitted activation curve with a large enough effect, not every such curve was filed as active; inconclusive means small, poorly fitted or top-dose-only effect, or another doubt; inactive means no such curve, though single readings can be large or run the other way; further: potency means the concentration at half of the fitted maximal effect
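GFP accumulation read-out: laser plate cytometry counting ubiquitin(G76V)-GFP-expressing U2OS cells after 4 hr compound exposure at 37 °C. Titrations spanned 46 uM to 2.9 nM; 0% = basal, 100% = 10 uM MG-132; concentration-response curves fitted.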
Epigenetic mod: epigenetic modulators derepressing GFP locus in mouse cells; mouse C127i GFP locus derepression, cytometry, 30 h; Potency, µM (titrated, usually from 46.1 µM), for inactives: top-dose GFP derepression (activation); 0.09% of 68,000 active; further: % of control where 0% means no effect
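Read-out is the number of GFP-positive cells, scored as fluorescent objects 20 to 120 um wide, reflecting derepression of a silenced CMV-GFP reporter in murine C127i cells after 30 h compound exposure at 37 C.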
Tau ThS bind: compounds binding human tau filaments, displacing Thioflavin S. shares compounds with Tau fil binding. recombinant tau filaments, Thioflavin S fluorescence displacement. Potency, µM. 40% of 60 active. AID 911; calls by dose curve
aSyn ThS bind: alpha-synuclein fibril binding by ThS displacement | shares compounds with Tau fil binding | recombinant alpha-synuclein fibrils, ThS fluorescence displacement | Potency, µM | 40% of 60 active | AID 937; calls by dose curve
Abeta ThS displ: displaces Thioflavin S from Abeta1-42 fibrils. Potency, µM. 50% of 60 active. AID 956. Abeta1-42 fibrillization, thioflavin S fluorescence, overnight 37 C. shares compounds with Tau fil binding; calls by dose curve
Target sequence (P05067 whole entry, looked up): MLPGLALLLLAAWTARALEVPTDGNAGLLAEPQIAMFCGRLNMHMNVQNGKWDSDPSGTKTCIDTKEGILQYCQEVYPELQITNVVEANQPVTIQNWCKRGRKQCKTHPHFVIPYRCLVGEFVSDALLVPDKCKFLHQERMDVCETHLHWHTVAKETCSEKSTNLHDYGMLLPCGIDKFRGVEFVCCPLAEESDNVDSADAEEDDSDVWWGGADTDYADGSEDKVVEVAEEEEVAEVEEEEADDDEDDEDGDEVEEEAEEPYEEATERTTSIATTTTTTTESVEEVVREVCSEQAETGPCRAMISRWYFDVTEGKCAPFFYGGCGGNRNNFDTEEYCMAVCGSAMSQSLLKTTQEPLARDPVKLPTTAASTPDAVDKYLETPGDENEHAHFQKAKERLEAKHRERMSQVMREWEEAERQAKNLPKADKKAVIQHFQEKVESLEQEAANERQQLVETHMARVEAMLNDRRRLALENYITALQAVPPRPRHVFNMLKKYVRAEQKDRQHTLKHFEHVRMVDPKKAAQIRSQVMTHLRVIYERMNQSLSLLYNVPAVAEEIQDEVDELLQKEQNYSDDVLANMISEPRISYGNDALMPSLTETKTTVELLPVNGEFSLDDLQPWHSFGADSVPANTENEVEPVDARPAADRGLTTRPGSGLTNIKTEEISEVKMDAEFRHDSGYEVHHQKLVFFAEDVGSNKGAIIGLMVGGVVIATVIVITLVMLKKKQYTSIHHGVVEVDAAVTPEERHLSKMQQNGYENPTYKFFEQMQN
An asterisk follows results filed as active; [ ] = another dose, or the depositor's remark. Compounds with a hit are over-represented: about 3.2% of the library has one in this group of screens. Unless noted, the call rests on the fitted dose curve; in most records, active means well fitted curve in the direction sought with a large enough effect; inconclusive means small, poorly fitted or top-dose-only effect, or another doubt; inactive means no such curve, though single readings can be large; an effect the other way counts as inactive or inconclusive.

CN[C@]1(C)[C@@H]2CC[C@@H](C2)C1(C)C was read as ALOX15 inhib 8%, DNA Pol III inh -2%, Tau fil binding 1%, HBB splicing 0%, UbGFP stabilizer 7% and Epigenetic mod 0%.
O=C1c2cccc([N+](=O)[O-])c2C(=O)N1c1ncn[nH]1 was read as ALOX15 inhib 12%[11.4 µM], DNA Pol III inh -12%[11.4 µM], Tau fil binding 6%[11.4 µM], HBB splicing 2%[9.22 µM], UbGFP stabilizer 1%[9.17 µM] and Epigenetic mod 6%[9.22 µM].
For Cc1c(N(C)C(=O)c2ccco2)c(=O)n(-c2ccccc2)n1C the results were ALOX15 inhib 3%, DNA Pol III inh -2%, Tau fil binding -1%, HBB splicing -1%, UbGFP stabilizer -2% and Epigenetic mod -2%.
Cc1ccc2nc(-c3ccc(N=Nc4cc(S(=O)(=O)O)c5ccccc5c4O)cc3)sc2c1S(=O)(=O)O was read as Tau ThS bind 2.1µM*, aSyn ThS bind 9.5µM* and Abeta ThS displ inconclusive.
For O=C(O)CCCc1ccc2ccccc2c1 the results were ALOX15 inhib 5%[11.4 µM], DNA Pol III inh -3%[11.4 µM], Tau fil binding -2%[11.4 µM], HBB splicing 0%[9.22 µM], UbGFP stabilizer -5%[9.17 µM] and Epigenetic mod 0%[9.22 µM].
For Cc1ccc2nc(NC(=O)C3CCCN(S(=O)(=O)c4cccc5nsnc45)C3)sc2c1 (stereo unspecified) the results were ALOX15 inhib inconclusive, DNA Pol III inh 5%, Tau fil binding 7.9µM*, HBB splicing 0%, UbGFP stabilizer -10%, Epigenetic mod 0%, Tau ThS bind inactive, aSyn ThS bind inconclusive and Abeta ThS displ inactive.
For C[C@H](NCCN(C)C)[C@@H]1CCC2C3CCc4cc(O)ccc4[C@H]3CCC21C (stereo partly specified) the results were ALOX15 inhib 17%[11.4 µM], DNA Pol III inh -9%[11.4 µM], Tau fil binding -4%[11.4 µM], HBB splicing 2%[9.22 µM], UbGFP stabilizer 3%[9.17 µM] and Epigenetic mod -3%[9.22 µM].
Screening N#Cc1c(C(F)(F)F)cc(-c2ccccc2)nc1SCc1nc(N)nc(N2CCOCC2)n1 returned ALOX15 inhib -21%, DNA Pol III inh 1%, Tau fil binding 56%, HBB splicing 10µM*, UbGFP stabilizer 6% and Epigenetic mod 10µM*.
CN1CCc2c(sc3c2C(=O)NC(c2ccco2)N3)C1 (stereo unspecified) was read as ALOX15 inhib inconclusive, DNA Pol III inh -8%, Tau fil binding inactive, HBB splicing 3%[1.84 µM], UbGFP stabilizer -1% and Epigenetic mod -4%.
For Cc1ccccc1Cn1ccc(NC(=O)c2cnn3c(C(F)(F)F)cc(-c4ccco4)nc23)n1 the results were ALOX15 inhib -11%, DNA Pol III inh -10%, Tau fil binding 2.5µM*, HBB splicing -1%, UbGFP stabilizer -7%, Epigenetic mod 3%, Tau ThS bind inconclusive, aSyn ThS bind 2.6µM* and Abeta ThS displ 6.7µM*.
Screening COc1ccc(/C=C/N(CCc2ccc(OC)c(OC)c2)C(=O)C(F)(F)F)cc1 returned ALOX15 inhib 3%[11.4 µM] and HBB splicing 2%[9.22 µM].
For Nc1ncnc2c1ncn2[C@H]1O[C@@H](C(=O)OCCO)[C@@H](O)[C@H]1O the results were ALOX15 inhib 4%[11.4 µM], DNA Pol III inh -4%[11.4 µM], Tau fil binding 15%[11.4 µM], HBB splicing 3%[9.22 µM], UbGFP stabilizer -5%[9.17 µM] and Epigenetic mod -4%[9.22 µM].
For COc1ccc2[nH]cc(C(=O)CN3CCN(C4CCCCC4)CC3)c2c1 the results were ALOX15 inhib -6%, DNA Pol III inh 4%, Tau fil binding -8%, HBB splicing 5%[1.84 µM], UbGFP stabilizer 0% and Epigenetic mod 0%.
`O=C1c2ccccc2-c2onc3ccc(NCCCn4ccnc4)c1c23` gave ALOX15 inhib 22%, DNA Pol III inh 354%, Tau fil binding 0.13µM*, HBB splicing 3%, UbGFP stabilizer 3%, Epigenetic mod -5%, Tau ThS bind 5.5µM*, aSyn ThS bind 3.2µM* and Abeta ThS displ 2.2µM*.
CC(=O)OCC1OC(C#Cc2ccc(C)cc2C)C=CC1OC(C)=O (stereo unspecified) was read as ALOX15 inhib -5%[11.4 µM] and HBB splicing 2%[9.22 µM].
For O=C(Nc1ccc(N2CCCCC2)c(C(=O)O)c1)c1ccco1 the results were ALOX15 inhib 4%, DNA Pol III inh 2%, Tau fil binding 3%, HBB splicing -1%, UbGFP stabilizer -4% and Epigenetic mod 0%.
CCOC(=O)c1cc2c(=O)n3ccccc3nc2n(Cc2ccccc2)c1=N was read as ALOX15 inhib -9%, DNA Pol III inh -2%, Tau fil binding 1.6µM*, HBB splicing 3%, UbGFP stabilizer 2% and Epigenetic mod -1%.
For CN(C)c1ccc(C(=C2C=CC(=[N+](C)C)C=C2)c2ccc(N(C)C)cc2)cc1 the results were ALOX15 inhib -3%, DNA Pol III inh 40µM*, Tau fil binding 0.13µM*, HBB splicing -1%, Tau ThS bind 0.18µM*, aSyn ThS bind 0.15µM* and Abeta ThS displ 0.15µM*.
For Cc1ccccc1C the results were ALOX15 inhib 3%, DNA Pol III inh -4%, Tau fil binding -10% and HBB splicing 1%.
Screening Cc1ccc(/C=N/c2sc3c(c2C#N)CCC3)s1 returned ALOX15 inhib -4%, DNA Pol III inh -2%, Tau fil binding 2.5µM*, HBB splicing -1%, UbGFP stabilizer -5%, Epigenetic mod 0%, Tau ThS bind inactive, aSyn ThS bind inconclusive and Abeta ThS displ inactive.
Screening Oc1ccccc1C(=S)N1CCCCC1 returned ALOX15 inhib -24%, DNA Pol III inh -9%, Tau fil binding -4%, HBB splicing 1%, UbGFP stabilizer -16% and Epigenetic mod -2%.
Cc1ccc2nc(NC(=O)C3CCN(S(=O)(=O)c4cccc5nsnc45)CC3)sc2c1 was read as ALOX15 inhib inconclusive, DNA Pol III inh -1%, Tau fil binding 5µM*, HBB splicing -1%, UbGFP stabilizer -10%, Epigenetic mod -3%, Tau ThS bind inactive, aSyn ThS bind inconclusive and Abeta ThS displ inactive.
Screening COc1cccc([C@@H]2Oc3ccc(OC)cc3/C(=N/O[C@@H](C)c3cn([C@H]4COC[C@H]4O)nn3)[C@@H]2O)c1 returned ALOX15 inhib 8%[11.4 µM] and HBB splicing 1%[9.22 µM].

From PubChem
